Assay results: PubChem BioAssay
Several values for one entry are separate records, joined by “and”; a condition that tells them apart may be missing. Equal values may be shown once. Activity calls are given as the source filed them.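 Rule for the calls, unless noted: active = compounds whose cell count with miR-34 switched on is under 0.7 times the count with it off; inactive = the rest.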

Experiments:
[1] = viability loss with induced miR-34 in A549 – imaging, A549 dox-inducible miR-34, nuclei and caspase counts, primary screen (AID 1347080); conditions: A549 miR-34 inducible, Hoechst nuclei count, 48 h
[2] = MELAS cybrid and Rieske KO viability enhancers – cell-based, MELAS cybrids, Rieske KO mouse fibroblasts, CellTiter-Glo, primary screen (AID 1508586;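 active = mean z-score across replicates of 1.96 or higher in either the MELAS or the Rieske mutant cell line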;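 note: z relative to plate mean and SD of compound and empty wells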); conditions: low glucose
[3] = stronger effect = lower value, cell number ratio, induced over uninduced
[4] = measured here: relative caspase fold change +Dox/-Dox
[5] = measured here: total cells with miR-34 induction, stronger effect = lower value
[6] = measured here: total cells without miR-34 induction
[7] = MELAS cybrid survival, CellTiter-Glo 48 h, stronger effect = higher value
[8] = Rieske KO mouse fibroblast survival, CellTiter-Glo 72 h
Note: test concentration not given here.

Row | Compound | fold change [1, 3] | fold change [1, 4] | cell count [1, 5] | cell count [1, 6] | z-score [2, 7] | z-score [2, 8]
1 | O=C(O)CC1CC(c2ccccc2)=NO1 (configuration not stated) | 0.969 (inactive) | 0.43 | 8760 | 9040 | -0.328 (inactive) | 0.698
2 | Cc1cncc(CN2CCC(=C3c4ccc(Cl)cc4CCc4cccnc43)CC2)c1 | 1.04 (inactive) | 0.52 | 6230 | 6000 | -0.369 (inactive) | -0.161
3 | COc1cccc2c1C(=O)c1c(O)c3c(c(O)c1C2=O)C[C@@](O)(C(C)=O)CC3O[C@H]1CC(N)C(O)C(C)O1 (some centres not stated) | 0.959 (inactive) | 0.948 | 2300 | 2390 | 2.59 (active) | -0.443
4 | CN(C)CCCCC(=O)Nc1ccc(NC(=S)NC(=O)c2ccc(C(C)(C)C)cc2)cc1 | 1.13 (inactive) and 1.1 (inactive) | 0.871 and 0.667 | 4160 and 3360 | 3670 and 3070 | 0.0334 (inactive) | -0.0265
5 | Cn1cc(C=CC(=O)c2cccc(F)c2)cc1C=CC(=O)NO | 0.9 (inactive) | 1.19 | 7610 | 8450 | -0.416 (inactive) | 0.68
6 | CC(OC1OCCN(Cc2n[nH]c(=O)[nH]2)C1c1ccc(F)cc1)c1cc(C(F)(F)F)cc(C(F)(F)F)c1 (configuration not stated) | 0.911 (inactive) | 3.19 | 7240 | 7950 | 1.33 (inactive) | -2.44
7 | NC(=O)NN=Cc1ccc([N+](=O)[O-])o1 | 0.88 (inactive) | 0.871 | 7280 | 8270 | -0.0834 (inactive) | -0.616
8 | CC(C)OC(=O)C(C)N[P@](=O)(OCC1OC(n2ccc(=O)[nH]c2=O)[C@](C)(F)C1O)Oc1ccccc1 (some centres not stated) | 0.909 (inactive) | 0.639 | 9560 | 10500 | -0.378 (inactive) | 0.864
9 | O=C1NC(=O)C(=Cc2ccc3nccc(-c4ccncc4)c3c2)S1 | 0.936 (inactive) | 0.601 | 1700 | 1820 | 0.995 (inactive) | -1.12
10 | COc1c(C)c2c(c(O)c1CC=C(C)CCC(=O)OCCN1CCOCC1)C(=O)OC2 | 0.917 (inactive) | 1.06 | 1830 | 1990 | 0.827 (inactive) | -0.579
11 | NC(=O)Nc1cc(-c2cccc(F)c2)sc1C(=O)NC1CCCNC1 (configuration not stated) | 1.01 (inactive) | 0.785 | 866 | 858 | -0.543 (inactive) | -2.7
12 | CN(C)Cc1ccc(S(=O)(=O)n2ccc(C=CC(=O)NO)c2)cc1 | 0.784 (inactive) | 0.443 | 1500 | 1910 | -0.566 (inactive) | -0.298
13 | C[C@]12CCC(=O)C=C1CC[C@@H]1[C@H]2C(O)C[C@@]2(C)[C@H]1CC[C@@]2(O)C(=O)CO (some centres not stated) | 0.923 (inactive) | 0.886 | 5230 | 5670 | -0.31 (inactive) | -0.201
14 | CCC(C)C(=O)OC1CC(O)C=C2C=CC(C)C(CCC(O)CC(O)CC(=O)O)[C@H]21 (some centres not stated) | 0.937 (inactive) | 0.958 | 7720 | 8230 | 0.0242 (inactive) | -0.0533
15 | O=S(=O)(c1ccccc1)c1cnc2c(N3CCNCC3)cccc2c1 | 0.946 (inactive) | 0.61 | 7690 | 8130 | -0.577 (inactive) | -0.0242
16 | Cc1ccc(C(=O)NCCCCCC(=O)Nc2ccccc2N)cc1 | 0.986 (inactive) | 0.44 | 4890 | 4960 | -0.614 (inactive) | -2
17 | CNc1ncnc2c1ncn2C1OC(CO)C(O)C1O (configuration not stated) | 0.908 (inactive) | 0.537 | 7310 | 8050 | -0.0172 (inactive) | -0.235
18 | C#CCNC1CCc2ccccc21 (configuration not stated) | 1.01 (inactive) | 0.344 | 8040 | 7960 | -0.195 (inactive) | -0.00726
19 | CN1CCCC1Cc1c[nH]c2ccc(CCS(=O)(=O)c3ccccc3)cc12 (configuration not stated) | 0.975 (inactive) | 1.13 | 9340 | 9580 | -0.473 (inactive) | -0.595
20 | CC(C)CC(NC(=O)CNC(=O)c1cc(Cl)ccc1Cl)B(O)O (configuration not stated) | 0.948 (inactive) | 1.44 | 1800 | 1900 | -0.0464 (inactive) | -3.37
21 | NC(Cc1c[nH]c2ccc(O)cc12)C(=O)O (configuration not stated) | 0.876 (inactive) | 0.739 | 8790 | 10000 | -0.256 (inactive) | 0.553
22 | CCC(C)[C@H]1O[C@]2(CCC1C)CC1C[C@@H](CC=C(C)C(O[C@H]3CC(OC)C(O[C@H]4CC(OC)C(O)C(C)O4)C(C)O3)C(C)C=CC=C3CO[C@@H]4C(O)C(C)=C[C@H](C(=O)O1)[C@]34O)O2 (some centres not stated) | 1.18 (inactive) | 0.443 | 3750 | 3170 | -0.0305 (inactive) | 0.298
23 | CC1COCCN1c1cc(C2(S(C)(=O)=O)CC2)nc(-c2cccc3[nH]ccc23)n1 (configuration not stated) | 0.703 (inactive) | 2.27 | 1950 | 2770 | 2.53 (active) | -0.319
24 | CC(C)(C)[N+]([O-])=Cc1ccc(S(=O)(=O)O)cc1S(=O)(=O)O | 0.908 (inactive) | 1.03 | 9880 | 10900 | -0.368 (inactive) | 0.732

Row | Compound | fold change [1, 3] | fold change [1, 4] | cell count [1, 5] | cell count [1, 6] | z-score [2, 7] | z-score [2, 8]
25 | CCc1c(Cl)c(O)c(Cl)c(O)c1C(=O)OC1C(C)OC(OCC2=CC=CCC(O)C(C)=CC(CC)C(O[C@@H]3OC(C)(C)C(OC(=O)C(C)C)C(O)C3O)C(C)=CC(C)=CC[C@H](C(C)O)OC2=O)C(OC)C1O (some centres not stated) | 0.841 (inactive) | 0.698 | 6980 | 8290 | -0.301 (inactive) | -0.0909
26 | CC(=O)C1CC[C@H]2[C@@H]3CCC4=CC(=O)CC[C@]4(C)[C@@H]3CC[C@]12C (some centres not stated) | 0.844 (inactive) | 1.47 | 7050 | 8360 | -0.493 (inactive) | -0.487
27 | CN(C)C(=O)C(O)C(Cc1ccccc1)NC(=O)c1cc2cc(Cl)ccc2[nH]1 (configuration not stated) | 0.959 (inactive) | 0.88 | 8860 | 9230 | -0.337 (inactive) | 0.715
28 | O=C(NNc1nc2cc(F)ccc2n2cccc12)c1cnccn1 | 0.939 (inactive) | 0.345 | 2180 | 2330 | 1.52 (inactive) | -2.55
29 | CNC(=O)c1ccccc1Sc1ccc2c(C=Cc3ccccn3)n[nH]c2c1 | 0.918 (inactive) | 0.851 | 2240 | 2440 | 1.15 (inactive) | -0.442
30 | OC(COc1cccc2ncccc12)CN1CCN(C2c3ccccc3C3C(c4ccccc42)C3(F)F)CC1 (configuration not stated) | 1.04 (inactive) | 0.683 | 5300 | 5090 | -0.428 (inactive) | 0.74
31 | CC(C)(CO)c1cc2cc(NC(=O)C3(c4ccc5c(c4)OC(F)(F)O5)CC3)c(F)cc2n1CC(O)CO (configuration not stated) | 0.912 (inactive) | 1.56 | 8420 | 9220 | -0.252 (inactive) | -0.139
32 | O=C(Nc1cc(C(F)(F)F)ccc1N1CCCCC1)c1ccncc1 | 0.916 (inactive) | 0.317 | 7440 | 8120 | -0.391 (inactive) | 1.41
33 | Cn1c(=O)cc(N2CCCC(N)C2)n(Cc2cc(F)ccc2C#N)c1=O (configuration not stated) | 0.894 (inactive) | 0.61 | 8440 | 9440 | -0.335 (inactive) | 1.48
34 | COc1c(C)c2c(c(O)c1CC=C(C)CCC(=O)O)C(=O)OC2 | 1.08 (inactive) | 0.86 | 3150 | 2920 | 0.238 (inactive) | 0.269
35 | O=NO | 0.914 (inactive) | 1.01 | 8730 | 9550 | -0.254 (inactive) | -0.15
36 | Cc1[nH]c2ccccc2c1CCNCc1ccc(C=CC(=O)NO)cc1 | 0.894 (inactive) | 0.866 | 1040 | 1160 | -0.232 (inactive) | -2.76
37 | CC(O)[C@@H]1C(=O)N2C(C(=O)O)=C(SC3CNC(CNS(N)(=O)=O)C3)C(C)[C@@H]12 (some centres not stated) | 0.983 (inactive) | 0.831 | 7900 | 8030 | -0.367 (inactive) | -0.0647
38 | CC1(C)[C@@H](O)CC[C@@]2(C)[C@H]1CC[C@]1(C)[C@H]2C(=O)C=C2[C@H]3C[C@@](C)(C(=O)O)CC[C@]3(C)CC[C@]21C | 0.897 (inactive) | 0.953 | 7890 | 8800 | -0.219 (inactive) | 0.479
39 | COc1cc2c(c(OC)c1OC)-c1c(cc3c(c1OC)OCO3)CC(C)C(C)C2 (configuration not stated) | 0.915 (inactive) | 1.02 | 7770 | 8490 | -0.0751 (inactive) | -0.149
40 | CC(C)c1onc(-c2c(Cl)cccc2Cl)c1COc1ccc(C=Cc2cccc(C(=O)O)c2)c(Cl)c1 | 0.901 (inactive) | 1.37 | 7080 | 7860 | 0.359 (inactive) | -0.609
41 | COc1cc2c(cc1OC)CC(=O)N(CCCN(C)CC1Cc3cc(OC)c(OC)cc31)CC2 (configuration not stated) | 0.865 (inactive) | 1.23 | 8090 | 9350 | -0.285 (inactive) | 0.346
42 | COc1cc(CCC(C)=O)ccc1O | 0.964 (inactive) | 0.351 | 7540 | 7830 | -0.174 (inactive) | -0.0455
43 | CN1CCN(S(=O)(=O)c2ccc(-c3cnc(N)c(C(=O)Nc4cccnc4)n3)cc2)CC1 | 0.893 (inactive) | 0.445 | 2390 | 2680 | 0.891 (inactive) | -1.29
44 | CCC(C)(C)C(=O)OC1CC(C)C=C2C=CC(C)C(CC[C@@H]3CC(O)CC(=O)O3)[C@H]21 (some centres not stated) | 1.33 (inactive) | 0.766 | 2960 | 2220 | 1.26 (inactive) | -1.5
45 | CCOC(=O)C(CCc1ccccc1)NC(C)C(=O)N1CCCC1C(=O)O (configuration not stated) | 0.954 (inactive) | 0.968 | 7520 | 7880 | -0.0746 (inactive) | -0.409
46 | CN(C)C(=O)c1ccc(S(=O)(=O)c2ccc(NC(=O)C(C)(O)C(F)(F)F)c(Cl)c2)cc1 (configuration not stated) | 0.887 (inactive) | 0.601 | 6480 | 7310 | -0.391 (inactive) | -0.0234
47 | COC(=O)C1=COC(O)[C@@H]2C(CO)=CC[C@H]12 (some centres not stated) | 0.899 (inactive) | 1 | 8660 | 9630 | -0.314 (inactive) | -0.656
